Source: PubChem BioAssay (Tox21)
Several values for one entry are separate records, joined by “and”; a condition that tells them apart may be missing. Equal values may be shown once. Inconclusive results are not listed. The source holds several records for some structures; these can differ, active in one and inactive in another. Activity calls are given as the source filed them. Unless noted, the call rests on the fitted dose curve; in most records, active means well fitted curve in the direction sought with a large enough effect in the repeat runs; inconclusive means weak or mixed curves; inactive means no such curve, though single readings can be large; an effect the other way counts as inactive or inconclusive.

How the values were obtained:
[1] = qHTS assay to identify aromatase inhibitors - cell viability counter screen (AID 743084);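 further: cells stimulated with testosterone during compound exposure; nearly all actives have a fitted effect of over 55% in size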; further: potency means the concentration at half of the fitted maximal effect
[2] = target: Aryl hydrocarbon receptor (Homo sapiens) (UniProt P35869); experiment: qHTS assay to identify small molecule that activate the aryl hydrocarbon receptor (AhR) signaling pathway (AID 743085); further: nearly all actives have a fitted effect of over 15% in size; further: potency means the concentration at half of the fitted maximal effect;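 on activation: HG2L7.5c1 human HepG2 liver cells with stably integrated DRE-driven firefly reporter; series mostly up to about 70 µM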
Chain of Aryl hydrocarbon receptor (Homo sapiens) (P35869 whole entry, looked up): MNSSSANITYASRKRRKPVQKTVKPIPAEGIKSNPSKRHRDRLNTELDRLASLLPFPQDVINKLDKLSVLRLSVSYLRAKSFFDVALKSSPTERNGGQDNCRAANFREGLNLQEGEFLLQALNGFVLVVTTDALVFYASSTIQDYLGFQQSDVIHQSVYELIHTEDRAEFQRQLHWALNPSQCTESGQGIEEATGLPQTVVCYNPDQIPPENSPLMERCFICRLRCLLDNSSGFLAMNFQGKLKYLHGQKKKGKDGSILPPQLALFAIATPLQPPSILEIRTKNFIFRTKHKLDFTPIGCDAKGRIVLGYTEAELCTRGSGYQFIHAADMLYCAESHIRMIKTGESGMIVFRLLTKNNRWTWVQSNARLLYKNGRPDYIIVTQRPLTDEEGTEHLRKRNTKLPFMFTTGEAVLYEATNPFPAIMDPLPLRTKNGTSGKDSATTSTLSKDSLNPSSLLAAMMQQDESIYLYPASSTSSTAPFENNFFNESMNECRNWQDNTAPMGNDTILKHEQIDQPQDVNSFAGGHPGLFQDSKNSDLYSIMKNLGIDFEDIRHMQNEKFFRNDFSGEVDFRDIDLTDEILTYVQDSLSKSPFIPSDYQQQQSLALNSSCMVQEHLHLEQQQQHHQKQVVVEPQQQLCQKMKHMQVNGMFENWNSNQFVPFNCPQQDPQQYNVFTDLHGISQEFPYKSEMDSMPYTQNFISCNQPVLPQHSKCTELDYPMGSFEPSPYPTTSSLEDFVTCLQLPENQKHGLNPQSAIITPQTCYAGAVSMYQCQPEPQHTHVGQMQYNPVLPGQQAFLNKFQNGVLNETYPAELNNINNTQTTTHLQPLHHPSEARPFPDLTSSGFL
Summary of the method: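 Steps: seed HepG2-AhR-luc cells; allow 5 h at 37C; pin-transfer test compound or vehicle; incubate 24 h at 37C; add viability dye (30 min, 37C) and read fluorescence; add luciferase substrate (30 min, RT) and read luminescence.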

[3] = qHTS assay to identify small molecule antagonists of the peroxisome proliferator-activated receptor gamma (PPARg) signaling pathway - cell viability counter screen (AID 743194); further: nearly all actives have a fitted effect of over 55% in size
Summary of the method: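 Cytotoxicity counter screen in PPARg-bla HEK293H cells, same wells as reporter assay. Compounds plus 50 nM rosiglitazone (final) for 17 h at 37 C, then viability read by CellTiter-Glo luminescence.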

[4] = qHTS assay for small molecule agonists of the antioxidant response element (ARE) signaling pathway (AID 743202; active means well fitted activation curve with a large enough effect in the signal ratio in the repeat runs, not every such curve was filed as active; the % refers to the signal ratio)
Summary of the method: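 HepG2 ARE-bla cells; 16 h treatment at 37 C; FRET-based beta-lactamase fluorescence read after 2 h substrate incubation at room temperature.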

[5] = qHTS assay for small molecule agonists of the antioxidant response element (ARE) signaling pathway - cell viability counter screen (AID 743203; calls by dose curve; further: nearly all actives have a fitted effect of over 55% in size)
Summary of the method: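 Parallel cytotoxicity read-out for the ARE-bla screen: HepG2 reporter cells, 16 hrs with compounds, then CellTiter-Glo luminescence.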

[6] = qHTS assay for small molecule activators of the heat shock response signaling pathway - cell viability counter screen (AID 743209); further: nearly all actives have a fitted effect of over 50% in size
Summary of the method: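 To flag cytotoxic compounds, HSE-bla HeLa cells plated at 1500 cells/well were dosed for 5 h at 37 C, followed by the reporter FRET read and then CellTiter-Glo, with luminescence recorded 30 min after reagent addition.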

[7] = qHTS assay for small molecule activators of the heat shock response signaling pathway (AID 743210; active means well fitted activation curve with a large enough effect in the signal ratio in the repeat runs, with a control signal flat, not every such curve was filed as active; the % refers to the signal ratio;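 further: HeLa cells with beta-lactamase reporter driven by heat shock elements; series mostly up to about 63 µM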)
Summary of the method: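 Following overnight attachment, HSE-bla HeLa cells received test compounds for 5 h at 37 C; beta-lactamase activity was then detected via FRET substrate fluorescence.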

[8] = qHTS assay to identify small molecule that activate the aryl hydrocarbon receptor (AhR) signaling pathway - cell viability counter screen (AID 743086);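 further: HepG2 liver cells carrying the AhR DRE luciferase reporter; series mostly up to about 70 µM; nearly all actives have a fitted effect of over 45% in size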
Summary of the method: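 HepG2-AhR-luc (HG2L7.5c1) cells, 4000/well, treated 24 h at 37 C with compound; viability measured as CellTiter-Fluor fluorescence after 30 min in the same wells as the luciferase read.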

[9] = target: Peroxisome proliferator-activated receptor gamma (Homo sapiens) (UniProt P37231); experiment: qHTS assay to identify small molecule agonists of the peroxisome proliferator-activated receptor gamma (PPARg) signaling pathway (AID 743094; active means well fitted activation curve with a large enough effect in the signal ratio in the repeat runs, not every such curve was filed as active; the % refers to the signal ratio)
Chain of Peroxisome proliferator-activated receptor gamma (Homo sapiens) (P37231 whole entry, looked up): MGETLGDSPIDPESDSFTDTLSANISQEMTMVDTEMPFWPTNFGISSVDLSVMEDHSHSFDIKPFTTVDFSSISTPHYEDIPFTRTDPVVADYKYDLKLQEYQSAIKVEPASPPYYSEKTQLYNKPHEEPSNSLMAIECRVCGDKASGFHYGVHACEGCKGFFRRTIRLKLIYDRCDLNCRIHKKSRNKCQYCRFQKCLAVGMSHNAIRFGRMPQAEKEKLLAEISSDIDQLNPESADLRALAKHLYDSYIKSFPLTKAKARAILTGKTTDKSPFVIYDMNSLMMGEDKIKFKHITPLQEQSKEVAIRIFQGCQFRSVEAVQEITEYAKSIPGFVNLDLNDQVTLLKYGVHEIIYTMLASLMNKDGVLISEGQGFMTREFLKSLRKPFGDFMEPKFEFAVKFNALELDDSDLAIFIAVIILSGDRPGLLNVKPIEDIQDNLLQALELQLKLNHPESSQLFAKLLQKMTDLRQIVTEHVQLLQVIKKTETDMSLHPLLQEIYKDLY
Summary of the method: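 Fluorescence-based beta-lactamase readout in HEK293H PPARg UAS-bla cells after 17 h compound exposure (37C) and 1 h B/G FRET substrate incubation at room temperature.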

[10] = target: Peroxisome proliferator-activated receptor gamma (Homo sapiens) (UniProt P37231); experiment: qHTS assay to identify small molecule antagonists of the peroxisome proliferator-activated receptor gamma (PPARg) signaling pathway (AID 743191; calls by dose curve; further: series mostly up to about 63 µM; nearly all actives have a fitted effect of over 30% in size)
Summary of the method: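 GeneBLAzer PPARg UAS-bla HEK293H cells, 5 h post-plating, exposed to compounds 17 h at 37C. LiveBLAzer B/G FRET substrate added for 1 h at room temperature; beta-lactamase reporter read by fluorescence intensity.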
On the % scale 0 is the no-effect control and ±100 the full control effect.

OC1CCCCC1c1ccccc1 (stereo unspecified)
inactive: Potency [1] | Potency [2] | outcome [3] | Potency [4] | Potency [5] | outcome [6] | outcome [7]

Cc1ccc(Cl)cc1Cl
inactive: Potency [1] | Potency [2] | outcome [3] | Potency [4] | Potency [5] | outcome [6] | outcome [7]

COC(=O)C1=C(C)NC(C)=C(C(=O)OC)C1c1ccccc1[N+](=O)[O-]
inactive: Potency [8] | outcome [9] | Potency [10] | outcome [3] | Potency [4] | Potency [5] | outcome [6]
inactive and 54.5 µM (active): Potency [1]

CCOC(=O)[C@H](CCc1ccccc1)N[C@@H](C)C(=O)N1[C@H](C(=O)O)C[C@@H]2CCC[C@@H]21
inactive: Potency [1] | Potency [8] | outcome [9] | Potency [10] | outcome [3] | Potency [4] | Potency [5] | outcome [6] | outcome [7]

CN1CCCC1
inactive: Potency [1] | Potency [8] | outcome [9] | Potency [10] | Potency [4] | Potency [5] | outcome [6] | outcome [7]

O=Cc1cccc([N+](=O)[O-])c1
inactive: Potency [1] | Potency [2] | outcome [9] | Potency [10] | outcome [3] | Potency [5] | outcome [6] | outcome [7]

CC(=O)CC(C)C
inactive: Potency [1] | Potency [8] | outcome [9] | Potency [10] | outcome [3] | Potency [4] | Potency [5] | outcome [6]

CC(=O)OC/C=C(\C)CC/C=C(\C)CCC=C(C)C
inactive: Potency [1] | Potency [8] | outcome [9] | Potency [10] | outcome [3] | Potency [5] | outcome [6]

NC(=O)Nc1ccccc1
inactive: Potency [1] | Potency [2] | Potency [4] | Potency [5] | outcome [6] | outcome [7]

O=C[C@H](O)[C@@H](O)[C@H](O)[C@H](O)CO
inactive: Potency [1] | Potency [2] | outcome [9] | outcome [3] | Potency [5] | outcome [7]

N[C@H]1CN(c2c(F)cc3c(=O)c(C(=O)O)cn(C4C[C@H]4F)c3c2Cl)CC12CC2 (stereo partly specified)
inactive: Potency [1] | Potency [2] | outcome [9] | outcome [3] | Potency [5] | outcome [6] | outcome [7]

NC(CSCC(=O)O)C(=O)O (stereo unspecified)
inactive: Potency [1] | Potency [2] | outcome [9] | outcome [3] | Potency [4] | outcome [6] | outcome [7]

CCCCCCCCCCCCCC=O
inactive: activity change, negative = cytotoxicity [1] -6.33% [at 8.47 µM] | viability change, negative = cytotoxic [8] 3.67% [at 8.47 µM] | activation [9] -7.22% [at 7.08 µM] | ratio activity, negative = inhibition [10] -1.51% [at 5.95 µM] | activity change, negative = cytotoxicity [3] 14.4% [at 5.95 µM] | activation [4] -7.51% [at 8.36 µM] | viability change, negative = cytotoxic [5] 1.02% [at 8.36 µM] | activity change, negative = cytotoxicity [6] -3.36% [at 5.95 µM]

CCCCOCCOCCOCc1cc2c(cc1CCC)OCO2
inactive: Potency [1] | outcome [3] | Potency [5] | outcome [6]
inactive and 18 µM (active): Potency [2]

C=CCS(=O)(=O)O
inactive: Potency [1] | Potency [8] | outcome [9] | Potency [10] | outcome [3] | Potency [5] | outcome [6] | outcome [7]

C[N+](C)(C)CCCCCC[N+](C)(C)C
inactive: Potency [1] | Potency [2] | outcome [9] | outcome [3] | Potency [4] | Potency [5] | outcome [7]

N#Cc1ccc(C2CCCc3cncn32)cc1 (stereo unspecified)
inactive: Potency [1] | Potency [2] | outcome [9] | outcome [3] | Potency [5] | outcome [6] | outcome [7]

C1OCOCO1
inactive: Potency [1] | Potency [2] | outcome [9] | outcome [3] | Potency [5] | outcome [6] | outcome [7]

O=C(CCCN1CCC(O)(c2cccc(C(F)(F)F)c2)CC1)c1ccc(F)cc1
inactive: Potency [1] | Potency [2] | Potency [10] | outcome [3] | Potency [5] | outcome [6] | outcome [7]

Cc1cc(O)cc2c1O[C@](C)(CCC[C@H](C)CCC[C@H](C)CCCC(C)C)CC2
inactive: Potency [1] | Potency [8] | outcome [9] | outcome [3] | Potency [4] | Potency [5] | outcome [6] | outcome [7]

C/C=C(\C)C#N
inactive: Potency [1] | Potency [2] | outcome [9] | Potency [5] | outcome [6] | outcome [7]
